PubChem BioAssay (NCI)
This is part of a sample that, as a whole, favours compounds with a hit. Of some 83,000 tested, about 20% had one in any assay.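 Single-dose data. Exposure time 48 hours. Values below 10 considered active.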 A number with no mark means an inactive call. Active and inactive are the calls of the source.

How the values were obtained:
Assay in all cases: NCI-60 one-dose screen, 48 h (100 = growth as untreated, 0 = no growth, -100 = all killed)
Conditions in all cases: 10 µM unless noted
NCI-H23 lung = test system: NCI-H23 lung
NCI-H226 lung = test system: NCI-H226 lung
NCI-H322M lung = test system: NCI-H322M lung
HOP-62 NSCLC = test system: HOP-62 NSCLC
NCI-H460 lung = test system: NCI-H460 lung
HOP-92 NSCLC = test system: HOP-92 NSCLC
NCI-H522 lung = test system: NCI-H522 lung
A549/ATCC NSCLC = test system: A549/ATCC NSCLC
786-0 renal = test system: 786-0 renal
COLO 205 colon = test system: COLO 205 colon
DU-145 prostate = test system: DU-145 prostate
K-562 leukemia = test system: K-562 leukemia
MALME-3M melanoma = test system: MALME-3M melanoma
MDA-MB-231 breast = test system: MDA-MB-231 breast
RXF 393 renal = test system: RXF 393 renal
SF-268 CNS = test system: SF-268 CNS
SF-295 CNS = test system: SF-295 CNS
SF-539 CNS = test system: SF-539 CNS
UACC-257 melanoma = test system: UACC-257 melanoma
M14 melanoma = test system: M14 melanoma

| SMILES | growth (NCI-H23 lung) | growth (NCI-H226 lung) | growth (NCI-H322M lung) | growth (HOP-62 NSCLC) | growth (NCI-H460 lung) | growth (HOP-92 NSCLC) | growth (NCI-H522 lung) | growth (A549/ATCC NSCLC) | growth (786-0 renal) | growth (COLO 205 colon) | growth (DU-145 prostate) | growth (K-562 leukemia) | growth (MALME-3M melanoma) | growth (MDA-MB-231 breast) | growth (RXF 393 renal) | growth (SF-268 CNS) | growth (SF-295 CNS) | growth (SF-539 CNS) | growth (UACC-257 melanoma) | growth (M14 melanoma) |
| --- | --- | --- | --- | --- | --- | --- | --- | --- | --- | --- | --- | --- | --- | --- | --- | --- | --- | --- | --- | --- |
| COc1cc(C(=O)/C=C/c2c(-c3ccc(F)cc3)nc3sccn23)cc(OC)c1OC | 56.5% | 76.1% | 29.9% | 61.3% | -1.39% (active) | -14.9% (active) | -18.2% (active) | 41.1% | 61.5% | 12.3% | 27.4% | 39.1% | 33.6% | 51% | -50.6% (active) | 25.4% | 3.82% (active) | -57.9% (active) | 39.9% | 35.3% |
| Cc1ccc(S(=O)(=O)n2cc(C(=O)C(=O)N3CCCCC3)c3ccccc32)cc1 | 55.1% | 87.5% | 92.9% | 80.3% | 91.9% | -0.0596% (active) | 70.2% | 120% | 88.7% | 109% | 97.1% | 69.9% | 84.8% | 75.2% | 113% | 78% | 60.4% | 90.6% | 101% | 89.4% |
| COc1ccc2nc3c(cc2c1)C(=O)CC(c1ccccc1)C3 (stereo not given) | 47.5% | 26.5% | 37.8% | 39.2% | 8.79% (active) | 61.6% | 15.4% | 34.8% | 52.8% | 1.93% (active) | 1.12% (active) | 13.2% | 47.7% | 54.6% | -2.76% (active) | 53.9% | 31% | 7.92% (active) | 82.9% | 9.28% (active) |
| COc1ncc(-c2ccc3nccc(C#CCCCCC(=O)O)c3c2)cc1NS(=O)(=O)c1ccc(F)cc1F | 44% | 46.4% | 18.3% | 29.9% | 12.3% | -21.7% (active) | 43.4% | 14.8% | 3.82% (active) | 28.6% | 40.9% | 78.6% | -21.4% (active) | 41.9% | -20% (active) | 36.5% | 6.94% (active) | -9.14% (active) | -2.67% (active) | 13.9% |
| O=C1NC(=O)C(Cc2ccc(OCc3ccc(-c4cc(F)c(F)c(F)c4)cc3)cc2)S1 (stereo not given) | 80.9% | 82.5% | 92.4% | 91.7% | 92% | 98.2% | 49.5% | 73.2% | 95.5% | 97.6% | 95.1% | 65% | 93% | 76.7% | 102% | 78.5% | 85.7% | 85% | 90.7% | 94.8% |
| Cc1ccc(S(=O)(=O)Oc2ccc(Br)cc2Br)cc1 | 88% | 85.5% | 91.2% | 76.6% | 97.2% | 82.3% | 82.1% | 64% | 86.6% | 63.9% | 78.1% | 18.5% | 92% | 85% | 87.9% | 76.5% | 69.3% | 81.6% | 81.4% | 78.8% |
| c1nc(N2CCOCC2)c2[nH]ccc2n1 | 116% | 114% | 104% | 114% | 104% | 69.8% | 102% | 99.9% | 101% | 113% | 106% | 92.7% | 109% | 107% | 117% | 102% | 112% | 111% | 105% | 103% |
| O=C(C[n+]1ccn(CC(OCc2ccc(Cl)cc2Cl)c2ccc(Cl)cc2Cl)c1)c1ccc(F)cc1 (stereo not given) | -87.8% (active) | -76.4% (active) | -89.3% (active) | -91.3% (active) | -86.1% (active) | -87.5% (active) | -82.2% (active) | 29.9% | -94.3% (active) | -84.8% (active) | -93.1% (active) | -17.2% (active) | -84.8% (active) | -96.7% (active) | -94.2% (active) | -93.3% (active) | -90.2% (active) | -91.9% (active) | -89.6% (active) | -97.3% (active) |
| Clc1ccc(N2CCN(CCCN3CCN(c4cccc(Cl)c4)CC3)CC2)cc1 | 50.8% | 90.5% | 78.3% | 67.7% | 49.5% | 42.7% | 59.5% | 58.3% | 62.4% | 42.3% | 79.7% | 38.8% | 52.8% | 50.6% | 41% | 79.2% | 51.7% | 56.4% | 37.4% | 44.1% |
| COc1ccc2c3ccnc(C(F)(F)F)c3n(CCCCN)c2c1 | 54.6% | 52.4% | 65.3% | 40.1% | 47.1% | -22.3% (active) | 11.4% | 77% | 54.5% | 10.7% | 71.4% | 71.1% | 43.7% | 41.5% | 49.8% | 67.5% | 59.7% | 34.6% | 37.9% | 23.6% |
| O=C(NNc1ccc(-c2ccccc2)nn1)c1ccc(F)cc1 | 104% | 98.7% | 94.3% | 106% | 99.1% | 91.5% | 95.2% | 98.4% | 78% | 112% | 88.9% | 98.5% | 109% | 94.5% | 82.1% | 88.8% | 95.3% | 93.4% | 108% | 99.9% |
| N#Cc1c(Cl)nc(SCC2CO2)nc1-c1ccccc1 (stereo not given) | 101% | 114% | 105% | 92.8% | 101% | 89.8% | 101% | 124% | 99.5% | 131% | 123% | 128% | 85.1% | 118% | 101% | 116% | 117% | 105% | 39.9% | 98.5% |
| CCc1ccc(C2=C/C(=C/c3ccccc3)C(=O)N2CCc2ccc(S(N)(=O)=O)cc2)cc1 | 101% | 99.2% | 94.5% | 96.9% | 100% | 99.2% | 100% | 108% | 98.6% | 120% | 115% | 97.6% | 94.3% | 100% | 99.3% | 94% | 101% | 96.3% | 106% | 99.4% |
| CSc1nc(=S)c2nc(SC)n(-c3ccccc3)c2[nH]1 | 103% | 90.8% | 96.8% | 85.5% | 95.5% | 77.6% | 70.1% | 97.8% | 101% | 101% | 108% | 98.5% | 109% | 105% | 108% | 96.4% | 105% | 103% | 96.3% | 102% |
| CCCC(NC(=O)OCc1ccccc1)C(=O)O (stereo not given) | -1.29% (active) | 89.5% | 121% | 111% | 97.9% | 82.2% | 16.2% | 79.5% | 108% | 137% | 107% | 107% | 88.8% | 75.9% | 90.5% | 104% | 92.3% | 95.9% | 36.1% | 93.1% |
